LmPK inh: blocks Leishmania mexicana pyruvate kinase activity; Q27686; purified LmPK, Kinase-Glo ATP luminescence, 1 h; Potency, µM (highest dose often 57.5 µM), for inactives: top-dose activity change, negative = inhibition, hits mostly inhibitors; actives 0.37% (n = 290,000); AID 1721; note: potency is the fitted concentration of half-maximal effect; % is set by controls: 0 for no effect and ±100 for the full control effect
Target sequence (Q27686 whole entry, looked up): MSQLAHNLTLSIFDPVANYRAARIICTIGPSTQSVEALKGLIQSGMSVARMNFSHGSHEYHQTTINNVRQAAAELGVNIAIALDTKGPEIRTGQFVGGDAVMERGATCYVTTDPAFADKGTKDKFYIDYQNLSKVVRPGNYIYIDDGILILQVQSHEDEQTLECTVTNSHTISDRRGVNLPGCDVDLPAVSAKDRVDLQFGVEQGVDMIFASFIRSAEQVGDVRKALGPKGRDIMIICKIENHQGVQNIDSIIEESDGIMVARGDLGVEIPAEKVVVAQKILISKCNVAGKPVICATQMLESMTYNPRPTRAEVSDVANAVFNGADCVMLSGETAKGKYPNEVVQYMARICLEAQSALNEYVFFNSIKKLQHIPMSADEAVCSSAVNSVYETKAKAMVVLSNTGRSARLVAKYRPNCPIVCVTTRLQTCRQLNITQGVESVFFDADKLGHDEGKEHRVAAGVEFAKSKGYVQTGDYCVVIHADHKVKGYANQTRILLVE
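Screened at intermediate enzyme activity to detect both inhibitors and activators: LmPK at 0.1 nM, with a 0.5 nM enzyme column as activation reference. PEP 0.5 mM, ADP 0.1 mM; ATP detected by luminescence after 1 h.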
SARS PLP yeast: inhibitors of SARS-CoV papain-like protease in yeast; S. cerevisiae expressing SARS-CoV PLpro, growth rescue; Potency, µM (series often up to 32.9 µM), without a hit: at the top dose activity, positive = growth rescue, hits mostly activators; actives 0.19% (n = 330,000); AID 485353; calls by dose curve; note: potency is the fitted concentration of half-maximal effect; 0% is about no effect; nearly all actives have a fitted effect of over 55% in size
Shiga inhibitor: blocks Shiga toxin action in Vero cells. Vero cells, Shiga toxin protein synthesis inhibition reporter. inhibition, % at 38.7 µM. actives 9.2% (n = 290,000); in the data active = inhibition mostly above about 28%, no sharp cut-off; inactive = mostly below about 43%; note: 0% is about no effect
Cycloheximide cs: affects cycloheximide protein synthesis inhibition readout, counter-screen; cell reporter, cycloheximide protein synthesis inhibition counterscreen; actives 12% (n = 300,000); max response, %; in the data active = max response mostly above about 13%, no sharp cut-off; inactive = mostly below about 14%; note: read at 38.3 µM for the half of the compounds with a filed dose; 0% is about no effect
TbPYK inhibitor: inhibitors of Trypanosoma brucei pyruvate kinase. Potency, µM (top dose mostly 76.8 µM), without a hit: top-dose activity, negative = inhibition, usual class: inhibitors. actives 0.12% (n = 410,000). AID 624173. TbPYK enzyme, Kinase-Glo Plus ATP luminescence, 45 min. Q57TT1; note: potency is the fitted concentration of half-maximal effect; % is set by controls: 0 for no effect and ±100 for the full control effect; nearly all actives have a fitted effect of over 50% in size
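Quantitative HTS: titrated library compounds versus trypanosomal pyruvate kinase in TEA buffer (pH 7.2) containing KCl, MgCl2, BSA and Tween-20. Reactions were initiated with ADP, 130 uM final. Kinase-Glo Plus luminescence was read after 45 min at RT.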
NS1 function inh: influenza NS1 inhibition. Potency, µM (doses to about 46.1 µM), for inactives: at the top dose activity, positive = more growth. actives 0.4% (n = 270,000); calls by dose curve; note: potency is the fitted concentration of half-maximal effect; actives are rising curves; nearly all actives have a fitted effect of over 50% in size
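Growth recovery, yeast-based: influenza A NS1 expressed in S. cerevisiae causes slow growth, and suppressors are detected by OD600. The parent strain without NS1 is used as positive control.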
Starred values were filed as active, the others as inactive; ? = inconclusive; . = no result shown; + = active, no number; ! = not active in a repeat; [ ] = another dose, or the depositor's remark. The entries come from a sample that favours hits as a whole. Unless noted, calls come from the whole dose curve; as a rule, active = well fitted curve in the direction sought with a large enough effect; inconclusive = small, poorly fitted or top-dose-only effect, or another doubt; inactive = no such curve, though single readings can be large; an effect the other way counts as inactive or inconclusive.

SMILES | LmPK inh | SARS PLP yeast | Shiga inhibitor | Cycloheximide cs | TbPYK inhibitor | NS1 function inh
Cc1ccc(NC(=O)NC2=N/C(=C(/C#N)C(=O)N3CCCC3)c3ccccc32)cc1 | -5% | 6% | 58 | 20* | -4% | -29%
NNC(=O)c1sc(-c2ccccc2)cc1N | 3% | 1% | 50* | 19* | 2% | .
CCOc1ccc(C(c2nnnn2Cc2ccccc2)N2CCN(C(=O)c3ccco3)CC2)cc1 (centres undefined) | . | . | . | . | -2% | -3%
CCC(C)C(NC(=O)OC(C)(C)C)C(=O)NC1COC2CC(n3ccc(=O)[nH]c3=O)OC12 (centres undefined) | . | . | 8 | -6 | . | .
O=C(N/N=C/c1ccncc1)NC1CCCCC1 | 9% | 1% | -2 | -3 | -9% | 0%
O=[N+]([O-])c1ccc2c(c1)c(S(=O)(=O)O)cc1nonc12 | . | . | . | . | . | -5%
CC1(C)CC(NC(=O)c2ccc(-c3ccc([N+](=O)[O-])cc3)o2)CC(C)(C)N1 | 3% | 3% | 24 | 1 | -5% | 5%
CCOC(=O)CSc1ccc(-c2nc3cc(C)c(C)cc3[nH]2)cn1 | -1% | 4% | 61* | 55* | -5% | ?
COc1ccccc1CN1CCC(CNC(=O)c2cnn(-c3ccc(Cl)cc3)c2C2CCN(C(=O)OC(C)(C)C)CC2)CC1 | . | . | . | . | 0% | .
COc1ccc(-c2cc(C(F)(F)F)nc(SCC(=O)Nc3ccc(C(C)=O)cc3)n2)cc1 | . | . | . | . | -5% | .
O=C1CC2(CCN(C(=O)COc3ccc(Cl)cc3)CC2)Oc2ccccc21 | . | -1% | . | . | -5% | .
CCc1c(C(=O)Nc2ccc(OC)cc2)[nH]c(C)c1C(C)=O | 4% | -7% | 29* | 21* | 1% | -49%
O=S(=O)(Nc1ccc(F)cc1)N1CCOCC1 | 2% | 0% | 4 | 34* | 7% | ?
CC(=O)/C(C#N)=C1\NC(=O)C(Cc2ccc(C)c(Cl)c2)S1 (centres undefined) | 5% | 1% | 25 | 16* | 3% | -4%
Brc1ccc(OCc2cn3ccccc3n2)cc1 | ? | -2% | 73* | 36* | 5% | -36%
O=C(Nc1cccc(C(=O)Nc2ccc(Br)cc2)c1)c1ccccc1 | 6% | -2% | 25 | 16* | 5% | -1%
Cc1cccc(-c2noc(CCCC(=O)NCC3CCCO3)n2)c1 (centres undefined) | 0% | 2% | 28 | -2 | -1% | 6%
Oc1ccc(/C=N/Nc2cccc(Cl)n2)c(O)c1 | -2% | 3% | 47* | 42* | -1% | -59%
O=C(Nc1cccnc1)c1cccc(-c2cc3ccccc3oc2=O)c1 | 4% | 20% | 23 | 12 | 0% | 4%
O=C(Nc1nc(-c2ccccc2)cs1)C1CCCO1 (centres undefined) | 2% | -2% | 111* | 38* | -21% | -13%
O=C(Nc1ccc(CN2CCOCC2)cc1)c1ccc2ccccc2c1 | -4% | 8% | 46* | 59* | -2% | -2%
O=C(Nc1cc(Cl)ncn1)c1ccccc1 | . | . | . | . | -4% | .
Cc1ccc(S(=O)(=O)/N=C2\C=C(Nc3cccc(C(=O)O)c3)C(=O)c3ccccc32)c(C)c1 | -23% | 0% | 64* | 24* | -21% | 12%
C#CCOCCOCCOCCNc1nc(N2CCN(C(=O)[C@H](CCCN=C(N)N)n3cc(C(N)[C@H](C)CC)nn3)CC2)nc(N2CCN(C(=O)[C@H](CC(N)=O)n3cc(C(N)[C@@H](C)CC)nn3)CC2)n1 (some centres undefined) | . | -1% | . | . | -1% | .
Cc1ccccc1Cn1c(=O)n(CCCCCC(=O)NCc2ccc3c(c2)OCO3)c(=O)c2sccc21 | . | . | . | . | -9% | .
SMILES | LmPK inh | SARS PLP yeast | Shiga inhibitor | Cycloheximide cs | TbPYK inhibitor | NS1 function inh
CCCOc1ccc(-c2csc3nc[nH]c(=O)c23)cc1 | 0% | 2% | 47* | 41* | -10% | -35%
NS(=O)(=O)c1cccc(Nc2nc3ccccc3nc2NS(=O)(=O)c2ccc(Cl)cc2)c1 | . | -2% | . | . | 21% | .
O=C(Cn1c(=O)n(-c2ccc(Cl)cc2)c(=O)c2c3c(sc21)CCC3)c1ccc(F)cc1 | . | . | . | . | -2% | .
Cc1ccc(S(=O)(=O)NCC(c2ccco2)N2CCN(c3ccccc3F)CC2)cc1 (centres undefined) | . | . | . | . | -2% | .
COc1ccc(OC)c(NC(=O)Cn2nc(C)c3ccccc3c2=O)c1 | -6% | 4% | 6 | -1 | -3% | 3%
CC(=O)Oc1ccc2nc(/C=C/c3ccccc3)oc(=O)c2c1 | 3% | 4% | . | -3 | -5% | 1%
CCOC(=O)c1ccc(NC(=O)N2CCN(Cc3ccccc3)CC2)cc1 | 5% | -1% | 7 | 15* | 4% | -3%
Cc1ccccc1C1NC(c2ccccc2C)C([N+](=O)[O-])C(C)(C)C1[N+](=O)[O-] (centres undefined) | 6% | 0% | 3 | 1 | -2% | 5%
O=c1c2ccccc2sc2ccc(C#CC3(O)CCCCC3)cc12 | . | . | . | . | -15% | .
COC(c1ccccc1)c1nnc(CCC(=O)N(C)CCOc2ccccc2)o1 (centres undefined) | -1% | 0% | 59* | 28* | 4% | -7%
O=C(CSc1nnc(-c2ccc3c(c2)OCO3)o1)Nc1ncc(C(F)(F)F)cc1Cl | 0% | -1% | -3 | -1 | -7% | 1%
COc1ccc(/C=N/OC(=O)Nc2ccc(Cl)cc2)c(OC)c1 | 5% | -6% | 22 | 25* | 0% | -56%
CCC(=O)Nc1cccc(NC(=S)NC(=O)c2ccccc2Cl)c1 | 0% | -1% | 37 | 25* | 2% | 0%
COc1ccc(CC(=O)c2ccc(OC3OC(CO)C(O)C(O)C3O)cc2O)cc1 (centres undefined) | 0% | 0% | 84* | 14* | 0% | 5%
COc1cnn(-c2ccc(C)cc2)c(=O)c1Cl | -3% | 2% | 79* | 52* | -13% | .
CCc1cc(C(=O)N2CCCC(CNC(=O)c3ccc(-c4ccccc4)cc3)C2)no1 (centres undefined) | -8% | -1% | 15 | 14* | 0% | -4%
COc1ccc(NC(=O)CCC(=O)NCCO)cc1 | 3% | -1% | 45* | 16* | -1% | -7%
CC(=O)Oc1cccc(C(=O)Nc2ccccc2C(=O)N2CCCC2)c1 | 2% | 26% | -6 | -3 | -3% | 0%
O=C(Nc1ccc(Cl)cc1C(F)(F)F)c1ccccc1Cl | -2% | 18% | 38 | 13* | -4% | -5%
CCOc1ccccc1NC(=O)CSc1nnnn1-c1ccc(C(=O)OC)cc1 | 1% | -7% | -5 | -6 | -7% | -5%
CC(=O)N1CCN(c2ccc(NC(=O)c3ccc([N+](=O)[O-])o3)cc2Cl)CC1 | -3% | -17% | 50* | 25* | -2% | -15%
Cc1occc1C(=O)Nc1cccc(C(=O)O)c1 | 2% | -3% | 34 | 20* | -8% | 4%
CCc1ccc(NC(=O)COc2ccc(F)cc2C(=O)c2cnn(-c3ccccc3)c2)cc1 | 0% | -3% | + | 27* | -9% | 2%
CCc1cccc(C)c1NC(=O)c1ccc2nc(N3CCOCC3)sc2c1 | -3% | -6% | -7 | 1 | 1% | -12%
CCSc1nsc(NC(=O)Nc2ccc(F)cc2F)n1 | -3% | -3% | 87* | 59* | 0% | -44%
Cc1ccc(-n2ncc3c(N4CCN(Cc5ccccc5)CC4)ncnc32)cc1C | . | . | . | . | -1% | .
Cc1ccc(CNC(=O)CN2C(=O)CSc3c2c(C)nn3-c2ccccc2)cc1 | . | . | . | . | -3% | .
CCON=C(CC)C1=C(O)CC(c2c(C)cc(C)cc2C)CC1=O (centres undefined) | . | . | . | . | -9%[157 µM] | .

Bioassay records deposited in PubChem BioAssay by National Center for Advancing Translational Sciences (NCATS).
